# Pf growth 48h = inhibits P. falciparum growth in the first generation, 48 h; P. falciparum luciferase growth in erythrocytes, 48 h; Potency, µM (series often up to 28.7 µM), for the others: top-dose activity change, negative = inhibition, most hits filed as inhibitors; hit rate 5.9% among 310,000; note: potency is the fitted concentration of half-maximal effect; % is set by controls: 0 for no effect and ±100 for the full control effect
#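 A one-generation exposure of luciferase-tagged malaria parasites in RPMI 1640/Albumax erythrocyte culture, 37 C and 5% CO2. Inhibition is inferred from decreased luminescence after adding detection reagent.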
# Pf growth 96h = P. falciparum growth inhibition at 96 hours | Potency, µM (titrated, usually from 28.7 µM), without a hit: at the highest dose activity change, negative = inhibition, hits mostly inhibitors | P. falciparum luciferase reporter growth, 96 h | hit rate 6.9% among 320,000 | AID 504834; note: potency is the fitted concentration of half-maximal effect; % is set by controls: 0 for no effect and ±100 for the full control effect
#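 Infected RBCs, 2% Hct / 0.05% parasitemia final; luciferase-reporter P. falciparum; cpd 96 h, 37 C, 5% CO2; luciferase detection reagent; luminescence.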
# HCV inh = blocks hepatitis C virus; hit rate 3.4% among 340,000; Potency, µM (top dose mostly 41.8 µM), without a hit: at the highest dose activity change, negative = inhibition, actives largely listed as inhibitors; Huh7.5.1 HCVcc-Cre infection, luciferase reporter, 44 h; note: potency is the fitted concentration of half-maximal effect; % is set by controls: 0 for no effect and ±100 for the full control effect
#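 HCVcc-Cre virus at an moi near 0.5 was added right after compound to cells cultured 4 h from seeding (1,000 cells/well). Luciferase activity was determined 44 h later, 15 min after substrate addition at RT.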
# Cycloheximide cs = affects cycloheximide protein synthesis inhibition readout, counter-screen; cell reporter, cycloheximide protein synthesis inhibition counterscreen; max response, %; hit rate 12% among 300,000; in the data active = max response mostly above about 13%, no sharp cut-off; inactive = mostly below about 14%; note: read at 38.3 µM for the half of the compounds with a filed dose; 0% is about no effect
# Shiga toxin inh = inhibitors of Shiga toxin in Vero cells | hit rate 9.2% among 290,000 | AID 2315 | inhibition, % at 38.7 µM | Vero cells, Shiga toxin protein synthesis inhibition reporter; in the data active = inhibition mostly above about 28%, no sharp cut-off; inactive = mostly below about 43%; note: 0% is about no effect
# HCMV antiviral = blocks human cytomegalovirus replication; HFF cells, HCMV-luciferase reporter, 72 h; hits give low values; activity change, negative = inhibition, % at 57.5 µM; hit rate 4.5% among 410,000; AID 1259415; in the data active = activity change below about -60%; inconclusive = no clear call, values can overlap the other calls; inactive = above about -39%; note: % is set by controls: 0 for no effect and ±100 for the full control effect
#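 Two-dose cell screen: HFF monolayers treated with compounds and infected with luciferase-expressing HCMV at 1 PFU/cell, 72 h at 37C, then lysed for luciferase measurement.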
# The depositor's hits bear a star; u = inconclusive; x = no result given; ! = repeats disagree. Rows were chosen to be rich in hits. Some 21% of all compounds tested hit in one or more screens of this group. Unless noted, calls come from the whole dose curve; as a rule, active = well fitted inhibition curve with a large enough effect; inconclusive = small, poorly fitted or top-dose-only effect, or another doubt; inactive = no such curve, though single readings can be large or run the other way.
SMILES,Pf growth 48h,Pf growth 96h,HCV inh,Cycloheximide cs,Shiga toxin inh,HCMV antiviral
C=CCNS(=O)(=O)c1ccc(OCC(=O)OCC)cc1,2%,2.3µM*,17%,-3,-11,-9
CC(C)(C)NC(=O)CN1CCCN(C(=O)c2cccc(S(=O)(=O)N3CCc4ccccc43)c2)CC1,u,u,-13%,x,x,-29
Cc1ccc(NC(=O)c2ccc(OC(=O)c3cc4ccccc4o3)cc2)cc1,204%,x,11%,40*,81*,94
C/C(=N\NC(=O)c1cccc(N/N=C(\C)c2ccco2)c1)c1ccco1,0%,7%,-19%,29*,90*,-22
O=Cc1ccccc1C=O,-9%,-20%,x,x,x,x
O=C(Cc1cccs1)NCc1cn2ccccc2n1,x,-6%,14%,-2,-10,14
CCN1C(=O)c2ccccc2Sc2ccc(NC(=O)Cc3ccc(OC)c(OC)c3)cc21,x,x,x,x,x,-39
C=CCNC(=O)/C(=C/c1ccccc1OCC)NC(=O)c1ccccc1,4%,u,-10%,-3,-12,44
Cc1cc(-c2ccc(C)c(S(=O)(=O)NCc3cccs3)c2)on1,x,x,x,x,x,0
Fc1ccc(CSc2nnc(Cc3sc(-c4ccccc4)nc3-c3ccccc3)o2)cc1,x,12µM*,7%,2,-16,48
COC(CNC(=O)c1cccc(-n2c(=S)[nH]c3cc(Cl)ccc3c2=O)c1)OC,-5%,u,11%,-4,14,27
CCCCNC(=O)CO/N=C(\C)c1cc2ccccc2o1,49%,-18%,-9%,54*,77*,18
CN(C)c1ccc(C2N3CC4(C)CN2CC(C)(C3)C4O)cc1 (stereo not drawn),x,4.7µM*,20%,-3,-4,17
COc1ccc(C(=O)Nc2cccc(S(=O)(=O)N3CCCC3)c2)cc1S(=O)(=O)N1CCOCC1,x,x,u,x,x,10
CC(=O)Nc1ccc(/C=N/NC(=O)c2cc3ccccc3nc2C)cc1,9%,76%,16%,7,26,-72*
CCOc1ccc(N2CC(C)Cn3c2nc2c3c(=O)n(CC(=O)O)c(=O)n2C)cc1 (stereo not drawn),x,x,x,x,x,21
CCCCOc1ccc(C(=O)Nc2ccc(N3CCN(C(=O)C(C)C)CC3)cc2)cc1,9.3µM*,x,-1%,-4,-6,u
COCCCNC(=O)c1sc2nc(C)c(C(=O)Nc3ccc(C)cc3C)c(-c3ccc(Br)cc3)c2c1N,x,x,x,x,x,-18
CCOC(=O)c1ccc(NC(=S)N2CCSC2c2ccc(Br)cc2)cc1 (stereo not drawn),-18%,-21%,u,13*,16,-61*
CS(=O)(=O)N(CC(=O)Nc1ccc(S(=O)(=O)N2CCCC2)cc1)c1cccc(F)c1,1%,6%,-2%,-1,-12,-5
Cc1c(CCC(=O)NCCc2ccc(Cl)cc2)c(=O)oc2c(C)c(O)ccc12,x,x,x,x,x,-7
Cc1ccc(O)c(Nc2nc(-c3ccccc3)nc3ccccc23)c1,u,-15%,-29%,-3,x,-30
COc1ccccc1C1C(C(C)=O)=C(C)N=c2s/c(=C\c3cc(OC)c(OC)c(OC)c3)c(=O)n21 (stereo not drawn),9.3µM*,u,u,-3,-1,-12
Cc1ccc(C(=O)NCC(=O)Nc2cc(C)ccn2)cc1,36%,186%,8%,x,x,47
Cc1ccc(CSc2ncc(Cl)c(C(=O)Oc3ccc(F)cc3)n2)cc1,x,x,x,x,x,-12
O=C(Oc1ccc2c(c1)OCO2)c1ccc(F)cc1Cl,11%,u,13%,72*,137*,-24
COC(=O)c1cccc(Nc2c3c(nc4ccccc24)CCC3)c1,12µM*,-5%,3.2µM*,-2,1,-20
c1ccc2c(c1)nnn1c3ccccc3nc21,189%,42%,x,34*,80*,x

# High-throughput results as filed in PubChem.
